According to PubChem BioAssay (Tox21):
Several values for one entry are separate records, joined by “and”; a condition that tells them apart may be missing. Identical values can stand only once. Results filed as inconclusive are left out. Entries that show only a call come without a potency. Some compounds were tested as several samples or in several runs, with calls that do not always agree. Activity calls are given as the source filed them. Unless noted, the call rests on the fitted dose curve.

How the values were obtained:
[1] = Nuclear factor erythroid 2-related factor 2/antioxidant responsive element (Nrf2/ARE) small molecule agonists: qHTS cell viability counter screen in human keratinocytes (AID 1919968; active means well fitted curve in the direction sought with a large enough effect in the repeat runs; an effect the other way counts as inactive or inconclusive; further: nearly all actives have a fitted effect of over 55% in size; further: potency means the concentration at half of the fitted maximal effect)
How it was run: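 Fluorescence read-out from CellTiter-Fluor after 1 h at 37 C. Wells held HaCaT-derived ARE-luciferase reporter cells (1,500/well) treated 23 h with DMSO-dissolved compounds. Run in the same wells as the luciferase agonist read.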

[2] = Nuclear factor erythroid 2-related factor 2/antioxidant responsive element (Nrf2/ARE) small molecule agonists: luciferase reporter gene qHTS assay in human keratinocytes (AID 1919969); further: nearly all actives have a fitted effect of over 35% in size; further: potency means the concentration at half of the fitted maximal effect
[3] = biological target: Gonadotropin-releasing hormone receptor (Homo sapiens) (UniProt P30968); assay: Human gonadotropin-releasing hormone receptor (GnRHR) small molecule agonists, calcium flux assay in GnRHR-HEK293 cells (AID 1920063); further: nearly all actives have a fitted effect of over 35% in size
Chain of Gonadotropin-releasing hormone receptor (Homo sapiens) (P30968 whole entry, looked up): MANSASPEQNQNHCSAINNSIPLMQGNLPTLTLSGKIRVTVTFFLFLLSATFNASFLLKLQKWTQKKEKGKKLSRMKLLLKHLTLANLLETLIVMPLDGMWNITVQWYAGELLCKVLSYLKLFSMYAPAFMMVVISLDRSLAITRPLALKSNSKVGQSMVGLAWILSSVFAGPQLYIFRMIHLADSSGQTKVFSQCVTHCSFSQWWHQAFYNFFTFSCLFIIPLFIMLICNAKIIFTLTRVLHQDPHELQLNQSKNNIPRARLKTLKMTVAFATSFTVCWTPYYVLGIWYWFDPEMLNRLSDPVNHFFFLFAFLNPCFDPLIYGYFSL
How it was run: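 Calcium-dye fluorescence, Ex/Em=480/540, recorded every 1 sec over 3 min after compound addition to GnRHR-HEK293 cells. Cells had been seeded 18 hours earlier and dye-loaded for 1 hour at 37 C. Fifteen concentrations, triplicates.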

[4] = biological target: KiSS-1 receptor (Homo sapiens) (UniProt Q969F8); assay: Human kisspeptin (KISS1R) small molecule agonists, calcium flux assay in KISS1R-HEK293 cells (AID 1920064; active means well fitted curve in the direction sought with a large enough effect in the repeat runs; an effect the other way counts as inactive or inconclusive)
Chain of KiSS-1 receptor (Homo sapiens) (Q969F8 whole entry, looked up): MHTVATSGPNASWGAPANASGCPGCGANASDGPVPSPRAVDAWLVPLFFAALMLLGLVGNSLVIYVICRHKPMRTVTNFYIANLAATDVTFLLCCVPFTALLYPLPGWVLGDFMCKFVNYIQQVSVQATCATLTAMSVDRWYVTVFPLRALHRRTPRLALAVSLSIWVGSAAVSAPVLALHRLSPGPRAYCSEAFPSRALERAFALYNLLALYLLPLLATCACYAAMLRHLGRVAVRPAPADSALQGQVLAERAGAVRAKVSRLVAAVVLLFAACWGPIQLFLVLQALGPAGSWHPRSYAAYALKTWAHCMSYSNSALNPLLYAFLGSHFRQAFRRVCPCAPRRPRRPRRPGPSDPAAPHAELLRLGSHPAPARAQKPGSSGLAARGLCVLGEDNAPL
How it was run: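 Calcium flux read-out: kinetic fluorescence at Ex/Em=480/540, 1 s intervals over 3 min, after pin-tool compound addition to dye-loaded KISS1R-HEK293 cells. Fifteen concentrations, triplicates.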

[5] = G protein-coupled receptor (GPCR) small molecule agonists, calcium flux assay: HEK293 wild type cell line counter screen (AID 1920065)
How it was run: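 Agonist mode; 18 h seeding at 37 C, 1 h dye load at 37 C; compounds pinned from DMSO, ATP as positive control; kinetic fluorescence 480/540 nm, 3 min, 1 s reads; 15 concentrations, triplicate.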

[6] = p53 small molecule agonists, cell-based qHTS assay with human liver microsomes (AID 1963577);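 further: p53 response element beta-lactamase reporter cells with liver microsomes plus NADPH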
How it was run: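 p53RE-bla cells; 5 h settle, 37 C/5% CO2; cpd + HLM 0.5 mg/mL + NADPH 0.5 mg/mL (final); 16 h 37 C; LiveBLAzer 2 h RT dark; fluorescence readout.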

[7] = p53 small molecule agonists, cell-based qHTS assay with rat liver microsomes (AID 1963578)
How it was run: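 Rat liver microsome activation: microsomes 0.5 mg/mL, NADPH 0.5 mg/mL final; p53RE-bla cells, 16 h 37 C; LiveBLAzer readout, 2 h RT dark.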

[8] = p53 small molecule agonists, cell-based qHTS assay with human liver microsomes: qHTS cell viability counter screen (AID 1963579); further: nearly all actives have a fitted effect of over 45% in size; further: potency means the concentration at half of the fitted maximal effect
How it was run: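 Luminescent CellTiter-Glo read-out, 30 min at room temperature, gauged cytotoxicity in p53RE-bla cells exposed 16 h at 37 C to DMSO-dissolved compounds with metabolic activation by human liver microsomes and NADPH, each 0.5 mg/mL final.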

[9] = p53 small molecule agonists, cell-based qHTS assay with rat liver microsomes: qHTS cell viability counter screen (AID 1963580); further: nearly all actives have a fitted effect of over 45% in size; further: potency means the concentration at half of the fitted maximal effect
How it was run: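 Rat liver microsome (0.5 mg/mL final) and NADPH (0.5 mg/mL final) co-incubation with compounds for 16 h at 37 C on HCT-116 p53RE-bla cells; cytotoxicity taken from intracellular ATP luminescence.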

[10] = p53 small molecule agonists, cell-based qHTS assay: qHTS cell viability counter screen (AID 1963581); further: nearly all actives have a fitted effect of over 45% in size; further: potency means the concentration at half of the fitted maximal effect
How it was run: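 Cytotoxicity read-out: ATP-based luminescence (CellTiter-Glo, 30 min RT) measured in the same wells as the p53 reporter assay, HCT-116 p53RE-bla cells, 16 h compound exposure at 37 C.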

[11] = biological target: 5-hydroxytryptamine receptor 2A (Homo sapiens) (UniProt P28223); assay: 5-hydroxytryptamine receptor 2A (HTR2A) small molecule antagonists, cell-based qHTS assay (AID 1963586); further: nearly all actives have a fitted effect of over 45% in size; further: potency means the concentration at half of the fitted maximal effect
Chain of 5-hydroxytryptamine receptor 2A (Homo sapiens) (P28223 whole entry, looked up): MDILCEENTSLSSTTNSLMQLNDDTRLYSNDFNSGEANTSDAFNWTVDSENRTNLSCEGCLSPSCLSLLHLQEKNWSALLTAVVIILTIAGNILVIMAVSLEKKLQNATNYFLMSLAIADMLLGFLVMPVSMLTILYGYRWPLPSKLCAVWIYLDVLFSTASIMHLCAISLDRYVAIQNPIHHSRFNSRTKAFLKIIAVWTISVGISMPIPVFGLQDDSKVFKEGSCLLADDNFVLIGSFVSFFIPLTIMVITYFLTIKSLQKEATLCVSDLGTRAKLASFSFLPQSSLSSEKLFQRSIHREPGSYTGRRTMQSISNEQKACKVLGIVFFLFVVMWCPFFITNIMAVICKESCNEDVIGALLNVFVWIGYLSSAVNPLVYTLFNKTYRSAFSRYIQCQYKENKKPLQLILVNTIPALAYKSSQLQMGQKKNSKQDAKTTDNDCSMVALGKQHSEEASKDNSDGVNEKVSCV
How it was run: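 CHO cells stably expressing human HTR2A were plated for 18 h at 37 C, then loaded with calcium dye for 1 h. Compounds were preincubated 5 min at room temperature before DOI (4 nM solution) was added. Kinetic fluorescence was read for 3 min.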

[12] = biological target: 5-hydroxytryptamine receptor 2A (Homo sapiens) (UniProt P28223); assay: 5-hydroxytryptamine receptor 2A (HTR2A) small molecule agonists, cell-based qHTS assay (AID 1963587); further: nearly all actives have a fitted effect of over 30% in size; further: potency means the concentration at half of the fitted maximal effect
How it was run: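 Kinetic calcium-flux fluorescence (2 min, 1 sec intervals) after compound addition in agonist mode. HTR2A-CHO cells were cultured 18 h, then dye-loaded 1 h at 37 C.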

[13] = biological target: Muscarinic acetylcholine receptor M1 (Homo sapiens) (UniProt P11229); assay: Cholinergic receptor muscarinic 1 (CHRM1) small molecule agonists, cell-based qHTS assay (AID 1963589); further: nearly all actives have a fitted effect of over 35% in size
Chain of Muscarinic acetylcholine receptor M1 (Homo sapiens) (P11229 whole entry, looked up): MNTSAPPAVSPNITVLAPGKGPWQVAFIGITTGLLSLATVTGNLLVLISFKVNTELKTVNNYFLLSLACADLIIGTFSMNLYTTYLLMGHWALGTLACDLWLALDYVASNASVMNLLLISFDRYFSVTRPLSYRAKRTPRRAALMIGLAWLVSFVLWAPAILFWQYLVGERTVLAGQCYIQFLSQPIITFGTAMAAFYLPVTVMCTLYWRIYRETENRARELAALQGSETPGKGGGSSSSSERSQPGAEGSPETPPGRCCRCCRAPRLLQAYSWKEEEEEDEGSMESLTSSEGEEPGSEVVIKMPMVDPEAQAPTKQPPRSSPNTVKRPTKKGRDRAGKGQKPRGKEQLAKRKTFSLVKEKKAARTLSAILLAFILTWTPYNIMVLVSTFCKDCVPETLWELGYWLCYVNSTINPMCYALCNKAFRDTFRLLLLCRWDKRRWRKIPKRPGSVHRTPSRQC
How it was run: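 Calcium flux read-out: kinetic fluorescence at 1 sec intervals after pin-tool compound addition to dye-loaded CHRM1-CHO cells (human M1). Agonist mode; 15 concentrations tested in triplicate independent runs.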

[14] = cAMP Responsive Elements (CRE) small molecule agonists, cell-based qHTS assay (AID 1963590)
How it was run: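 Beta-lactamase reporter readout: LiveBLAzer B/G FRET substrate, 2 h at room temperature, added after 3 h compound treatment of CRE-bla HEK 293T cells at 37 C/5% CO2.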

[15] = cAMP Responsive Elements (CRE) small molecule antagonists, cell-based qHTS assay (AID 1963591; active means well fitted inhibition curve with a large enough effect in the signal ratio in the repeat runs, not every such curve was filed as active; the % refers to the signal ratio)
How it was run: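 HEK293T CRE-bla; 18 h preincubation; compound pin-transfer; NKH477 0.25 uM final, 3 h, 37 C; LiveBLAzer FRET substrate 2 h RT.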

[16] = biological target: Beta-2 adrenergic receptor (Homo sapiens) (UniProt P07550); assay: Adrenergic beta2 receptor (ADRB2) small molecule antagonists, cell-based qHTS assay (AID 1963592); further: series mostly up to about 92 µM; nearly all actives have a fitted effect of over 50% in size
Chain of Beta-2 adrenergic receptor (Homo sapiens) (P07550 whole entry, looked up): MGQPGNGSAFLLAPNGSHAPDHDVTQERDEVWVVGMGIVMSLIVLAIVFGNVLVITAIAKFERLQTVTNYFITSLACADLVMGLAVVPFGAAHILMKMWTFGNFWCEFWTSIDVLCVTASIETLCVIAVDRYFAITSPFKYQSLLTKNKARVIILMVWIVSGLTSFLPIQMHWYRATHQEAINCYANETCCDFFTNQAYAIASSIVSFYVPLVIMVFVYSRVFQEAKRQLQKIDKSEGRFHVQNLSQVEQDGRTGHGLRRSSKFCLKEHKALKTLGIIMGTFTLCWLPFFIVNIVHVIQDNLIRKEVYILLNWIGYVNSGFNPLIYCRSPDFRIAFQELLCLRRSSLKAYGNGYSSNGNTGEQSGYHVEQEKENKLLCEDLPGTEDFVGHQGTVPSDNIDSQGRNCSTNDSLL
How it was run: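 Assay format: CHO-ADRB2 cells, 18-20hr seeding at 37C/5% CO2, then compound plus 1nM isoproterenol agonist mix for 0.5hr RT. Homogeneous time-resolved fluorescence cAMP detection after 1hr, expressed as 665/615 nm ratio.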

[17] = biological target: D(2) dopamine receptor (Homo sapiens) (UniProt P14416); assay: Dopamine D2 receptor (DRD2) small molecule agonists, cell-based qHTS assay (AID 1963594); further: nearly all actives have a fitted effect of over 35% in size
Chain of D(2) dopamine receptor (Homo sapiens) (P14416 whole entry, looked up): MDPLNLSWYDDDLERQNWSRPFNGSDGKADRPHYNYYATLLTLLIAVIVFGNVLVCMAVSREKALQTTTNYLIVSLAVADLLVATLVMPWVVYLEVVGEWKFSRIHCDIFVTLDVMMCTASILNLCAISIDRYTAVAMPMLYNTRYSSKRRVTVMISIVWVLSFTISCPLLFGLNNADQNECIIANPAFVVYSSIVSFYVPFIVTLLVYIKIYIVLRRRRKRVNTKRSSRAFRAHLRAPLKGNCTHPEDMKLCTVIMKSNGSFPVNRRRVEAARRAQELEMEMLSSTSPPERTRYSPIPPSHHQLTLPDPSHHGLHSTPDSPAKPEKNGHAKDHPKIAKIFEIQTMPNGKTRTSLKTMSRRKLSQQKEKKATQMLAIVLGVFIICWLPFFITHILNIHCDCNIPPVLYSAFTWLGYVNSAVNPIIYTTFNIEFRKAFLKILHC
How it was run: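 cAMP accumulation in DRD2-HEK293 cells measured by HTRF after 1 h detection; compounds added 10 min before NKH477 (200nM […]) forskolin-analogue stimulation, 30 min at room temperature, with Ro20-1724 present at 0.1 mM final.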

[18] = biological target: D(2) dopamine receptor (Homo sapiens) (UniProt P14416); assay: Dopamine D2 receptor (DRD2) small molecule antagonists, cell-based qHTS assay (AID 1963595; active means well fitted inhibition curve with a large enough effect in the signal ratio in the repeat runs, with a control signal flat; the % refers to the signal ratio; further: potency means the concentration at half of the fitted maximal effect)
How it was run: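 Readout: HTRF cAMP, cAMP-d2 competing with cellular cAMP for anti-cAMP cryptate, read after 1 h. Cells: DRD2-HEK293. Conditions: 0.1 mM Ro20-1724, 12 nM quinpirole, 200 nM NKH477, 30 min RT.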

[19] = biological target: Beta-2 adrenergic receptor (Homo sapiens) (UniProt P07550); assay: Adrenergic beta2 receptor (ADRB2) small molecule agonists, cell-based qHTS assay (AID 1963593);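 further: CHO cells stably overexpressing human ADRB2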
How it was run: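 CHO cells stably over-expressing ADRB2 were plated overnight at 37C, then dosed with compounds plus a stimulation mix containing 100uM IBMX and 25uM Ro-20-1724 for 0.5hr at room temperature. cAMP was measured by HTRF competition, 1hr.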

[20] = p53 small molecule agonists, cell-based qHTS assay (AID 1963582; active means well fitted activation curve with a large enough effect in the signal ratio in the repeat runs, not every such curve was filed as active; the % refers to the signal ratio)
How it was run: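 Fluorescence intensity read-out of a beta-lactamase reporter under a p53 response element. Cells were exposed to DMSO-dissolved compounds for 16 h at 37 C, then developed with FRET substrate for 2 h at RT.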

Row | SMILES | Potency [1] | Potency [2] | Potency [3] | Potency [4] | Potency [5] | Potency [6] | Potency [7] | Potency [8] | Potency [9] | Potency [10] | Potency [11] | Potency [12] | Potency [13] | Potency [14] | Potency [15] | Potency [16] | Potency [17] | Potency [18] | Potency [19] | Potency [20]
1 | CC1CCC2CC1C2(C)C (centres undefined) | inactive | inactive | inactive | inactive | inactive | inactive | inactive | inactive | inactive | inactive | inactive | inactive | inactive | inactive | inactive | inactive | inactive | inactive |  | 
2 | O=C(c1cc(O)c(O)c(O)c1)c1ccc(O)c(O)c1O | inactive | inactive | inactive | inactive | inactive | inactive | inactive | inactive | inactive | inactive | inactive | inactive | inactive |  | inactive |  | inactive | inactive |  | 
3 | CC#C[C@]1(O)CC[C@H]2[C@@H]3CCC4=CC(=O)CCC4=C3[C@@H](c3ccc(N(C)C)cc3)C[C@@]21C | inactive | inactive | inactive | inactive | inactive | inactive | inactive | inactive | inactive | inactive |  |  |  |  |  | inactive | inactive | inactive |  | 
4 | CCC(C)OC(=O)c1ccc(O)cc1 (centres undefined) | inactive | inactive | inactive | inactive | inactive | inactive | inactive | inactive | inactive | inactive | inactive | inactive | inactive | inactive | inactive | inactive | inactive | inactive |  | 
5 | CC1=C(/C=C/C(C)=C/C=C/C(C)=C/CO)C(C)(C)CCC1 | inactive | 69.4 µM (active) and 72.3 µM (active) | inactive | inactive | inactive | inactive | inactive | inactive | inactive | inactive | inactive | inactive | inactive |  |  | inactive | inactive | inactive | inactive | 
6 | OC(CCl)CCl | inactive | inactive | inactive | inactive | inactive | inactive | inactive | inactive | inactive | inactive | inactive | inactive | inactive | inactive | inactive | inactive | inactive | inactive |  | 
7 | OCc1ccc(Cl)cc1Cl | inactive | inactive | inactive | inactive | inactive | inactive | inactive | inactive | inactive | inactive | inactive | inactive | inactive | inactive | inactive | inactive | inactive | inactive | inactive | 
8 | O=c1ccc2ccccc2o1 | inactive | inactive | inactive | inactive | inactive | inactive | inactive | inactive | inactive | inactive |  |  |  | inactive | inactive | inactive |  | inactive | inactive | 
9 | C[C@]12CCC(=O)C=C1CC[C@@H]1[C@@H]2C(=O)C[C@@]2(C)[C@H]1CC[C@]2(O)C(=O)CO | inactive | inactive | inactive | inactive | inactive | inactive | inactive | 408 nM (active) and inactive | inactive | inactive |  |  |  | inactive |  | inactive | inactive | inactive | inactive | inactive
10 | CC(=O)O[C@]1(C(C)=O)CC[C@H]2[C@@H]3C=C(Cl)C4=CC(=O)CC[C@]4(C)[C@H]3CC[C@@]21C | inactive | 68.5 µM (active) and inactive | inactive | inactive | inactive | inactive | inactive | inactive | inactive | inactive |  |  |  |  |  | inactive | inactive | inactive | inactive | inactive
11 | OC[C@@H](O)[C@H](O)[C@H](O)[C@@H](O)CO | inactive | inactive | inactive | inactive | inactive | inactive | inactive | inactive | inactive | inactive |  |  |  |  | inactive |  | inactive | inactive | inactive | inactive
12 | O=C(c1ccccc1)c1ccc(O)c(O)c1O | inactive | inactive | inactive | inactive | inactive | inactive | inactive | inactive | inactive | inactive | inactive | inactive | inactive | inactive | inactive | inactive | inactive | inactive | inactive | 
13 | CCCCCCCCCCCCCCCC[N+](C)(C)Cc1ccccc1 | 28.2 µM (active) and 24.8 µM (active) and 26.6 µM (active) | inactive | inactive | inactive | inactive | inactive | inactive | 53 µM (active) and 33 µM (active) and inactive | 41.5 µM (active) and inactive | 37 µM (active) | inactive and 11.6 µM (active) | 49.8 µM (active) |  |  |  | inactive | inactive | 55.5 µM (active) | inactive | 
14 | NS(=O)(=O)c1cc2c(cc1Cl)NCNS2(=O)=O | inactive | inactive | inactive | inactive | inactive | inactive | inactive | inactive | inactive | inactive |  |  |  | inactive |  | inactive | inactive | inactive | inactive | inactive
15 | COCCc1ccc(OCC(O)CNC(C)C)cc1 (centres undefined) | inactive | inactive | inactive | inactive | inactive | inactive | inactive | inactive | inactive | inactive |  |  |  |  | inactive |  |  | inactive |  | inactive
